Screening results from PubChem BioAssay.
p53null 32C kill: qHTS Screen for Compounds that Selectively Target Cancer Cells with p53 Mutations: Cytotoxicity of p53 Null Cells at the Permissive Temperature; H1299-neo p53 null cells, ATP luminescence, 24 h, 32C; Potency, µM (top dose mostly 46.1 µM), actives largely listed as cytotoxic; 55,000 tested, 0.62% active; AID 903, 2007; further: nearly all actives have a fitted effect of over 55% in size
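H1299-neo, 600 cells/well; overnight 37C; cpd up to 46 uM, 24 h at 32C; ATPlite luminescence after 20 min RT; normalized to DMSO (0%) and tamoxifen 100 uM (100% kill); Hill-fit AC50.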
SKOV3 invasion: Primary qHTS assay for Inhibitors of ovarian cancer metastasis using an organotypic tumor microenvironment (TME) model. SKOV3ip1-GFP adhesion/invasion on 3D omental model, fluorescence. Potency, µM (series often up to 45.8 µM), actives largely listed as inhibitors. 46,000 tested, 0.1% active. AID 1963576, 2024; further: nearly all actives have a fitted effect of over 65% in size
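Adhesion/invasion was scored as fixed GFP-labeled SKOV3ip1 cell counts (488/509 nm), normalized to DMSO and tomatine controls. Cancer cells in serum-free medium, with four compound doses (0.36-46 umol/L), sat 2 hr at RT then 16 hr at 37 C on a 48 hr fibroblast/mesothelial/ECM culture.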
PMP22 txn: Cell-based coincidence reporter assay to measure PMP22 gene transcription in S16 Pmp22-F2sN cells - Primary screen; S16 Pmp22-F2sN Schwann cells, FLuc/NLuc coincidence luminescence, 24 h; Potency, µM (series often up to 57.5 µM), actives largely listed as inhibitors; 43,000 tested, 2% active; AID 1508649, 2021; active means clear falling dose curves in both reporters; inconclusive means both reporters move, but less clearly or upward; inactive means either reporter flat; the % is the NLuc reporter signal
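qHTS, 1536-well. Cells seeded, compounds added by pin tool, 24 h 37C. Nano-Glo reagent 1 (lysis/FLuc), 10 min RT, read; Stop&Glo, 10 min RT, read NLuc.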
p53null 39C kill: qHTS Screen for Compounds that Selectively Target Cancer Cells with p53 Mutations: Cytotoxicity of p53 Null Cells at the Nonpermissive Temperature; H1299 p53-null (neo) cells, 39C, ATPlite viability, 24 h; Potency, µM (top dose mostly 46.1 µM), hits mostly cytotoxic; 55,000 tested, 0.97% active; further: nearly all actives have a fitted effect of over 50% in size
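H1299 lung cancer cells, p53-null (H1299-neo) or expressing p53 A138V (H1299-p53A138V), were plated overnight at 37C, then exposed to compounds at up to 46 uM for 24 hr at 39C. Viability was read by ATP-based luminescence.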
mTORC1 inh: Acumen qHTS Assay for Inhibitors of the mTORC1 Signaling Pathway in MEF (Tsc2-/-, p53-/-) Cells: Sytravon | Tsc2-/- p53-/- MEF, phospho-rpS6 immunofluorescence/PI, 24 h | Potency, µM (highest dose often 38.3 µM), most hits filed as inhibitors | 44,000 tested, 0.78% active | AID 493208, 2011; further: nearly all actives have a fitted effect of over 50% in size
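Tsc2-/-, p53-/- mouse embryonic fibroblasts (empty-vector line) exposed to compound 24 hrs at 37 C, fixed, immunostained for phospho-rpS6 and counterstained with propidium iodide. Acumen laser scanning gives % positive cells from Alexa 488/PI ratio, thresholded using 7.5 nM rapamycin; PI count gives viability.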
S16 viability: Cell viability qHTS assay in S16 Pmp22-F2sN cells | Potency, µM (titrated, usually from 57.5 µM), usual class: cytotoxic | AID 1508642, 2021 | S16 Pmp22-F2sN Schwann cells (luciferase reporters placed in the Pmp22 gene) viability, CellTiter-Glo, 24 h | 43,000 tested, 0.48% active; further: nearly all actives have a fitted effect of over 65% in size
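Rat S16 Schwann reporter line, 24 h treatment with library compounds delivered at 23 nL per well. Cell viability by CellTiter-Glo luminescence.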
Each line names hits and unclear results; the compound was inactive in the other large screens. A selection: hits, their analogues and other compounds. The true share with any hit is near 3.1%. Unless noted, the call rests on the fitted dose curve; in most records, active means well fitted curve in the direction sought with a large enough effect; inconclusive means small, poorly fitted or top-dose-only effect, or another doubt; inactive means no such curve, though single readings can be large; an effect the other way counts as inactive or inconclusive.

COCCCNC(=O)c1ccc(Cn2c(=O)c3ccccc3n(CC(=O)Nc3ccc(C)cc3C)c2=O)cc1	PMP22 txn inconclusive
COc1ccc2[nH]cc(CCN=C(NC(=O)c3ccccc3OC)Nc3nc(C)cc(C)n3)c2c1	PMP22 txn 14µM, S16 viability inconclusive
Cc1ccc(-c2nc3ccccc3[nH]2)cc1NC(=O)COc1ccc(Cl)cc1Cl	S16 viability inconclusive
CCN(c1ccccc1)S(=O)(=O)c1nnc(NC(=O)c2ccco2)s1	p53null 32C kill inconclusive, p53null 39C kill 1µM
Cc1ccc(CSc2ncc(Cl)c(C(=O)Nc3nc4ccc(C)cc4s3)n2)cc1	none
COc1ccc(C2CC(=O)c3cc(-c4nc(-c5cccc(Cl)c5)cs4)c(=O)[nH]c3C2)cc1 (configuration not stated)	PMP22 txn inconclusive
S=C(NCc1ccc2c(c1)OCO2)N1CCN(c2ncnc3c2oc2ccccc23)CC1	none (no result: p53null 32C kill, PMP22 txn, p53null 39C kill, mTORC1 inh, S16 viability)
CCOc1ccc(-c2nnc(SCC(=O)NCc3ccc(C)cc3)nc2-c2ccc(OCC)c(OC)c2)cc1OC	none
CC(C)COc1ccc(C(=O)Nc2nnc(S(=O)(=O)N(C)Cc3ccco3)s2)cc1	p53null 32C kill inconclusive, p53null 39C kill 10µM
CSc1cccc(-n2nnc(-c3nsc(NC(=O)c4cccs4)n3)c2C)c1	p53null 39C kill inconclusive
CN1CCC[C@H]1CCO[C@](C)(c1ccccc1)c1ccc(Cl)cc1	none (no result: p53null 32C kill, PMP22 txn, p53null 39C kill, mTORC1 inh, S16 viability)
COc1ccc(-c2n[nH]c3c2C(c2ccc(O)cc2)N(c2ccc(Br)cc2)C3=O)cc1 (configuration not stated)	PMP22 txn inconclusive, mTORC1 inh 15µM, S16 viability inconclusive
Cc1ccc(CS(=O)(=O)c2ncc(Cl)c(C(=O)Nc3nc4ccc(C)cc4s3)n2)cc1	SKOV3 invasion 25µM, PMP22 txn 6.5µM, S16 viability 20µM
CC1CCN(S(=O)(=O)c2ccc3c(c2)CCN3C(=O)Nc2ccc(Br)cc2)CC1	PMP22 txn inconclusive
CCCCCOC(=O)Nc1nc(=O)n([C@@H]2O[C@H](C)[C@@H](O)C2O)cc1F (some centres not stated)	none (no result: p53null 32C kill, PMP22 txn, p53null 39C kill, mTORC1 inh, S16 viability)
O=S(=O)(Nc1cccc(F)c1)c1ccc2[nH]c3c(c2c1)CCCCC3	PMP22 txn inconclusive, p53null 39C kill 15.8µM, S16 viability inconclusive
Fc1ccc(N2CCN(c3ncnc4c3nc3n4CCCCC3)CC2)cc1	PMP22 txn inconclusive
CCCCN(C)CC(O)Cn1cc(/C=C/C(=O)c2ccc(OCC)cc2)c2ccccc21 (configuration not stated)	p53null 32C kill inconclusive, SKOV3 invasion inconclusive, PMP22 txn inconclusive, p53null 39C kill 5µM, mTORC1 inh inconclusive, S16 viability inconclusive
CCc1cccc(-n2nnc(-c3nsc(NC(=O)c4cccs4)n3)c2C)c1	p53null 39C kill 10µM
CCCc1nnc(NC(=O)c2nc(S(=O)(=O)Cc3ccc(C)cc3)ncc2Cl)s1	SKOV3 invasion inconclusive, PMP22 txn inconclusive, p53null 39C kill 10µM, S16 viability inconclusive
CCOC(=O)c1sc2ccccc2c1S(=O)(=O)N1CCN(c2ccccc2)CC1	none
CCCc1oc2ccc(NS(=O)(=O)c3ccc(OCC)cc3)cc2c1C(=O)OCC	PMP22 txn inconclusive, p53null 39C kill 18µM, mTORC1 inh 15µM
O=C(NC1CCOCC1)c1ccc(-c2cc(-c3cn[nH]c3-c3ccccn3)ccn2)cc1	none (no result: p53null 32C kill, PMP22 txn, p53null 39C kill, mTORC1 inh, S16 viability)
O=S(=O)(Nc1cc(F)ccc1F)c1ccc2[nH]c3c(c2c1)CCCCC3	SKOV3 invasion inconclusive, PMP22 txn inconclusive
